# Test results reported in PubChem BioAssay (NCI).
# Compounds without any hit were thinned out: in the full panel of roughly 83,000, 20% have a hit.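 Method: cells in 96-well plates; compound added at one concentration; 48 h incubation; percent growth measured; values under 10 scored active.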 Values without a mark were called inactive.
# Tested on: MDA-MB-468 breast
# Assay: NCI-60 one-dose screen, 48 h (100 = growth as untreated, 0 = no growth, -100 = all killed)
# Details: 10 µM unless noted
row,SMILES,growth [%]
1,Nc1nc(Nc2ccccc2)c2ncn(Cc3ccc4c(c3)OCO4)c2n1,13.4
2,Nc1nc(N)nc(NCc2ccccc2)n1,114
3,Cc1cc(C)n(Cc2cc(C(C)(C)C)cc(C(C)(C)C)c2)c(=O)c1C#N,97.4
